About 83,000 compounds went through this panel and 20% of them were active in at least one assay; those are over-represented in the sample as a whole.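 Each cell line was grown in a 96-well plate and treated with one concentration of compound for 48 hours. Values below 10 were considered active.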 Activity calls are given as the source filed them.
How the values were obtained:
Assay in all cases: NCI-60 one-dose screen, 48 h (100 = growth as untreated, 0 = no growth, -100 = all killed)
Details in all cases: 10 µM unless noted
NCI-H23 lung = test system: NCI-H23 lung
NCI-H226 lung = test system: NCI-H226 lung
NCI-H322M lung = test system: NCI-H322M lung
HOP-62 NSCLC = test system: HOP-62 NSCLC
NCI-H460 lung = test system: NCI-H460 lung
HOP-92 NSCLC = test system: HOP-92 NSCLC
NCI-H522 lung = test system: NCI-H522 lung
A549/ATCC NSCLC = test system: A549/ATCC NSCLC
786-0 renal = test system: 786-0 renal
COLO 205 colon = test system: COLO 205 colon

Measured: growth

O=S1SC(c2ccccc2)=NN1c1cc(F)cc(F)c1 (stereo not given)
inactive: NCI-H23 lung 22.9% | NCI-H226 lung 45.4% | NCI-H322M lung 67.9% | HOP-62 NSCLC 48.6% | NCI-H460 lung 19.6% | NCI-H522 lung 34.6% | A549/ATCC NSCLC 26% | 786-0 renal 34.9% | COLO 205 colon 107%
active: HOP-92 NSCLC -25.2%

O=C(Nc1ccc(Cl)c(C(F)(F)F)c1)Nc1ccc2oc(=O)ccc2c1
active: NCI-H23 lung 4.85% | HOP-92 NSCLC -1.84%
inactive: NCI-H226 lung 26.6% | NCI-H322M lung 60.5% | HOP-62 NSCLC 73.4% | NCI-H460 lung 18.1% | NCI-H522 lung 20.3% | A549/ATCC NSCLC 39.8% | 786-0 renal 70.3% | COLO 205 colon 58%

Cc1cc2nc(C(Cl)Cl)nc(-c3ccc(S(=O)(=O)N(C)C)cc3)n2n1
inactive: NCI-H23 lung 44.4% | NCI-H226 lung 71.8% | NCI-H322M lung 69.3% | HOP-62 NSCLC 32.8% | NCI-H460 lung 27.5% | HOP-92 NSCLC 50% | NCI-H522 lung 76.9% | A549/ATCC NSCLC 37% | 786-0 renal 94.5% | COLO 205 colon 25.2%

COc1ccc(/C(=N\NC(N)=S)c2ccc(Cl)cc2)cc1OC
inactive: NCI-H23 lung 27.4% | NCI-H226 lung 51.6% | NCI-H322M lung 53.6% | HOP-62 NSCLC 27.5% | NCI-H460 lung 12% | HOP-92 NSCLC 48.6% | A549/ATCC NSCLC 42.4% | 786-0 renal 42.1%
active: NCI-H522 lung -10% | COLO 205 colon 0.963%

O=C(/C=C/c1ccc(F)cc1)Nc1cccc2cccnc12
inactive: NCI-H23 lung 91.6% | NCI-H226 lung 97.8% | NCI-H322M lung 101% | HOP-62 NSCLC 98.5% | NCI-H460 lung 89.4% | HOP-92 NSCLC 108% | NCI-H522 lung 97.5% | A549/ATCC NSCLC 107% | 786-0 renal 108% | COLO 205 colon 114%

C[C@@H]1OCC2(CCN(c3cnc(C(=O)Nc4cc(F)cc5cccnc45)cn3)CC2)[C@@H]1N
active: COLO 205 colon 9.27%
inactive: NCI-H23 lung 82.2% | NCI-H226 lung 78.6% | NCI-H322M lung 85.3% | HOP-62 NSCLC 83.8% | NCI-H460 lung 93.5% | HOP-92 NSCLC 45.7% | NCI-H522 lung 34.8% | A549/ATCC NSCLC 82.2% | 786-0 renal 71.3%

O=C(Nc1ccccc1)Nc1nc2ccc([N+](=O)[O-])cc2[nH]1
active: HOP-92 NSCLC -5.31%
inactive: NCI-H23 lung 39.5% | NCI-H226 lung 55.4% | NCI-H322M lung 58.5% | HOP-62 NSCLC 105% | NCI-H460 lung 44.1% | NCI-H522 lung 28.4% | A549/ATCC NSCLC 56.7% | 786-0 renal 67.5% | COLO 205 colon 88.7%

Cc1ccc(C(=O)CSc2nc3ccccc3c(=O)n2C)cc1
inactive: NCI-H23 lung 79.7% | NCI-H226 lung 78.5% | NCI-H322M lung 89.1% | HOP-62 NSCLC 94% | NCI-H460 lung 95.5% | HOP-92 NSCLC 79.6% | NCI-H522 lung 85.3% | A549/ATCC NSCLC 101% | 786-0 renal 97.9% | COLO 205 colon 119%

COc1ccc(-c2nc(C#N)c(N3CCC(S(=O)(=O)N4CCOCC4)CC3)o2)cc1
inactive: NCI-H23 lung 94.5% | NCI-H226 lung 93.9% | NCI-H322M lung 97.2% | HOP-62 NSCLC 99.2% | NCI-H460 lung 103% | HOP-92 NSCLC 99.3% | NCI-H522 lung 89.5% | A549/ATCC NSCLC 98.1% | 786-0 renal 94.2% | COLO 205 colon 111%

Cc1ccc2c(n1)C(=O)C(Cl)=C(Nc1ccc(C)c(C)c1)C2=O
inactive: NCI-H23 lung 11.7% | NCI-H226 lung 36% | NCI-H322M lung 60.9% | HOP-62 NSCLC 60.2% | NCI-H460 lung 46.4% | HOP-92 NSCLC 105% | NCI-H522 lung 58.9% | A549/ATCC NSCLC 24.5% | 786-0 renal 104% | COLO 205 colon 105%

COc1ccc2[nH]cc(/C=N/Nc3ccnc4cc(Cl)ccc34)c2c1
active: NCI-H23 lung -91.8% | NCI-H226 lung -78.7% | NCI-H322M lung -100% | HOP-62 NSCLC -56.7% | NCI-H460 lung -78.1% | HOP-92 NSCLC -91.6% | NCI-H522 lung -62.4% | A549/ATCC NSCLC -49.2% | 786-0 renal -92.3% | COLO 205 colon -56.7%

O=C(CCCCCCNC(=O)C(O)(O)C(F)(F)F)Nc1ncc(-c2ccc(Br)cc2)s1
active: NCI-H23 lung -16% | NCI-H226 lung 4.5% | HOP-62 NSCLC -6.49% | NCI-H460 lung 0.631% | HOP-92 NSCLC -23.3% | NCI-H522 lung -44.9% | A549/ATCC NSCLC -15.2% | COLO 205 colon -55.9%
inactive: NCI-H322M lung 12.2% | 786-0 renal 14.9%

CNC(=O)c1cc(Oc2ccc3c(c2)sc2nc(-c4ccc(N(C)C)cc4)cn23)ccn1
inactive: NCI-H23 lung 35.5% | NCI-H226 lung 36.2% | NCI-H322M lung 48.1% | HOP-62 NSCLC 45.4% | HOP-92 NSCLC 37.9% | A549/ATCC NSCLC 23.4% | 786-0 renal 31%
active: NCI-H460 lung 8.23% | NCI-H522 lung 3.82% | COLO 205 colon 8.9%

c1ccc(-c2cn3c(-c4c[nH]c5ccccc45)csc3n2)cc1
inactive: NCI-H23 lung 57.8% | NCI-H226 lung 80.4% | NCI-H322M lung 85.4% | HOP-62 NSCLC 91.3% | NCI-H460 lung 60.8% | NCI-H522 lung 51% | A549/ATCC NSCLC 92% | 786-0 renal 99.5% | COLO 205 colon 83.5%
active: HOP-92 NSCLC -1.71%

CCc1cc(O)ccc1Nc1cc(-c2ccc(-n3cccn3)cc2)[nH]n1
inactive: NCI-H23 lung 74.7% | NCI-H226 lung 87.3% | NCI-H322M lung 64% | HOP-62 NSCLC 37% | NCI-H460 lung 45% | HOP-92 NSCLC 139% | NCI-H522 lung 38% | A549/ATCC NSCLC 56.2% | 786-0 renal 84.9% | COLO 205 colon 49.8%

CCN(CC)c1ccc(/C=N/NC(=O)c2ccc(S(N)(=O)=O)cc2)cc1
active: NCI-H460 lung 7.17% | 786-0 renal 9.66%
inactive: NCI-H23 lung 25.1% | NCI-H226 lung 45.1% | NCI-H322M lung 28.1% | HOP-62 NSCLC 18.6% | HOP-92 NSCLC 72.3% | NCI-H522 lung 18.7% | A549/ATCC NSCLC 26.1% | COLO 205 colon 11.1%

Cc1ccc2c(n1)C(=O)C(Cl)=C(Nc1ccc(C(F)(F)F)cc1)C2=O
inactive: NCI-H23 lung 68.5% | NCI-H226 lung 89.5% | NCI-H322M lung 107% | HOP-62 NSCLC 97.2% | NCI-H460 lung 101% | HOP-92 NSCLC 71.3% | A549/ATCC NSCLC 102% | 786-0 renal 34% | COLO 205 colon 16.7%
active: NCI-H522 lung -18.8%

CCOP(=O)(OCC)OC[C@]12CCC(C)(C)CC1C1=CC[C@@H]3[C@@]4(C)CCCNC(C)(C)[C@@H]4CC[C@@]3(C)[C@]1(C)CC2 (stereo not given in full)
active: COLO 205 colon 3.12%
inactive: NCI-H23 lung 85.2% | NCI-H226 lung 89% | NCI-H322M lung 95.7% | HOP-62 NSCLC 101% | NCI-H460 lung 55.1% | HOP-92 NSCLC 64.8% | NCI-H522 lung 90.2% | A549/ATCC NSCLC 70.8% | 786-0 renal 69.4%

CNC(=O)c1cc(N2CCc3cc(NC(=O)Nc4ccc(N5CCN(C)CC5)c(C(F)(F)F)c4)ccc32)ccn1
inactive: NCI-H23 lung 88.4% | NCI-H226 lung 99.4% | NCI-H322M lung 96.6% | HOP-62 NSCLC 76.7% | NCI-H460 lung 62.6% | HOP-92 NSCLC 69% | NCI-H522 lung 103% | A549/ATCC NSCLC 68.6% | 786-0 renal 29.3% | COLO 205 colon 104%

C#CCOc1ccc(/C=N/Nc2nc(-c3ccc(OC)cc3)cs2)cc1
inactive: NCI-H23 lung 68.9% | NCI-H226 lung 63.7% | NCI-H322M lung 95% | HOP-62 NSCLC 97.6% | NCI-H460 lung 77.3% | HOP-92 NSCLC 68.6% | NCI-H522 lung 70.1% | A549/ATCC NSCLC 77% | 786-0 renal 89.2% | COLO 205 colon 96.1%

N#Cc1c(-c2cccs2)cc(-c2cnccn2)nc1SCC(=O)N/N=C/c1ccncc1
inactive: NCI-H23 lung 102% | NCI-H226 lung 104% | NCI-H322M lung 116% | HOP-62 NSCLC 106% | NCI-H460 lung 108% | HOP-92 NSCLC 98.4% | NCI-H522 lung 96.1% | A549/ATCC NSCLC 107% | 786-0 renal 104% | COLO 205 colon 118%

CC1(C)CC[C@]23CC[C@]4(C)[C@H](CC[C@@H]5[C@@]6(C)CC[C@H](N)C(C)(C)[C@@H]6CC[C@]54C)[C@H]2[C@H]1OC3
active: NCI-H460 lung -34.8% | 786-0 renal -60.4% | COLO 205 colon -40.4%
inactive: NCI-H23 lung 88.8% | NCI-H226 lung 96.6% | NCI-H322M lung 93.6% | HOP-62 NSCLC 96.1% | HOP-92 NSCLC 69.3% | NCI-H522 lung 99% | A549/ATCC NSCLC 24.3%

C#C[C@]1(O)CC[C@H]2[C@@H]3CC=C4c5sc(Nc6cc(C)cc(C)c6)nc5CC[C@]4(C)[C@H]3CC[C@@]21C
inactive: NCI-H23 lung 14.8% | NCI-H226 lung 38.6% | NCI-H322M lung 40.9% | HOP-62 NSCLC 20.5% | NCI-H460 lung 12.2% | HOP-92 NSCLC 31.4% | NCI-H522 lung 42.7% | A549/ATCC NSCLC 21.1%
active: 786-0 renal -31.2% | COLO 205 colon -13.3%

COc1ccc(C(=NNS(=O)(=O)c2ccc(C)cc2)c2ccccc2)cc1OC
inactive: NCI-H23 lung 99.5% | NCI-H226 lung 99.5% | NCI-H322M lung 92.9% | HOP-62 NSCLC 102% | NCI-H460 lung 105% | HOP-92 NSCLC 90.4% | NCI-H522 lung 92.4% | A549/ATCC NSCLC 96.1% | 786-0 renal 99.1% | COLO 205 colon 111%

O=S(=O)(NCCCNc1nccc(-c2[nH]c(-c3ccccc3)nc2-c2ccc(F)c(O)c2)n1)c1ccccc1
inactive: NCI-H23 lung 96.5% | NCI-H226 lung 99.4% | NCI-H322M lung 117% | HOP-62 NSCLC 120% | NCI-H460 lung 87.3% | HOP-92 NSCLC 105% | NCI-H522 lung 91.2% | A549/ATCC NSCLC 98.3% | 786-0 renal 113% | COLO 205 colon 95.5%

Source: PubChem BioAssay (NCI)
